# Experimental data published in paper PMC4336329 (PLoS ONE, 2015).
# The campaign covered roughly 310,000 compounds. About 14,000 (4.5%) showed an effect of 50% or more. Effects have a minus sign here. This is one part of a sample in which strong results are shown more often than they occur.
# Biological target: human ether-à-go-go-related gene (hERG) potassium channel (human, UniProt Q12809)
# Assay: primary screen, population patch clamp on CHO cells stably expressing hERG; higher = less effect of the substance
# 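Also: peak tail current of the secondary pulse compared with the same well before compound.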
# Sequence of human ether-à-go-go-related gene (hERG) potassium channel (Q12809 whole entry, looked up): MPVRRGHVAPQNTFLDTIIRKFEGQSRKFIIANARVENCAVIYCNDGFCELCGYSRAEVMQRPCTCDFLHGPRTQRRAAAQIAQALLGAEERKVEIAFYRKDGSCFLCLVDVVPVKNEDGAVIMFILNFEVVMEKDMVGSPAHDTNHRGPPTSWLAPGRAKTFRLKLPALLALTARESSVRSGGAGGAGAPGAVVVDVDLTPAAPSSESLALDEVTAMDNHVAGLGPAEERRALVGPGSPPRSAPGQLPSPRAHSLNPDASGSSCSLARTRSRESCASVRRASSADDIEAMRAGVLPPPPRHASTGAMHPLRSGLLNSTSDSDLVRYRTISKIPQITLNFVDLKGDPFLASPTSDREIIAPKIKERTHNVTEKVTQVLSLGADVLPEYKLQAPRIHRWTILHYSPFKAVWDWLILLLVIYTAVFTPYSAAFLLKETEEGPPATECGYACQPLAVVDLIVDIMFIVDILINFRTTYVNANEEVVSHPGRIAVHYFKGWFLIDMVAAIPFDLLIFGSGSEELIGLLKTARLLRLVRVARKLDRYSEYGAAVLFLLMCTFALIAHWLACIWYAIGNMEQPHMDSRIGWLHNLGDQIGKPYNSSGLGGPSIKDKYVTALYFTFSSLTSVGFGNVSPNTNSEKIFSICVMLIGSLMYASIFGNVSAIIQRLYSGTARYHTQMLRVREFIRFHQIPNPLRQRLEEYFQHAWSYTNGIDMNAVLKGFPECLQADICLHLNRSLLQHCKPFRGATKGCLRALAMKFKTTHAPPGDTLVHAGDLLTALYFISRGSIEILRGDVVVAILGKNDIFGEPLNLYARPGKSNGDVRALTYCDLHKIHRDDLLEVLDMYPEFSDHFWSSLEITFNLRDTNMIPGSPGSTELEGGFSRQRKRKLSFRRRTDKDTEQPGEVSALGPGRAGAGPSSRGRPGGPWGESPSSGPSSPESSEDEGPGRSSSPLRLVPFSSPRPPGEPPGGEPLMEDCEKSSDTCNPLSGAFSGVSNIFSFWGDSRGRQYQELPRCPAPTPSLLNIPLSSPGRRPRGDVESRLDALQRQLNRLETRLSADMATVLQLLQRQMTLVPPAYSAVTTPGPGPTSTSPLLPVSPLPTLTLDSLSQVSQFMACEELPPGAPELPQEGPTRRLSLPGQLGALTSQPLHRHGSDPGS
row,SMILES,"hERG current change (%, negative = inhibition) at 10uM [%]"
1,CC1(C)CC(CCN)(Cc2ccccc2Cl)CCO1 (stereo not drawn),-1.1
2,CCC(C(=O)NC1CCCCC1)N(C(=O)c1snc(C(N)=O)c1N)c1ccc(OC)cc1OC (stereo not drawn),-69.3
3,O=C(NC1CCCCC1)c1cc(-c2cccc(Cl)c2)on1,11.7
4,COc1ccc2cc(C(=O)C3CCCN(C(=O)c4sc(C)nc4C)C3)ccc2c1 (stereo not drawn),-22.8
5,O=C(NCCN1CCN(C(=O)c2cccc(Br)c2)CC1)C(=O)NCc1ccccc1,-70
6,O=C(Nc1cccc(C(F)(F)F)c1)C1CCCN(c2ncccn2)C1 (stereo not drawn),-53.4
7,COC(=O)c1cn(-c2ccccc2)nc1-c1cccnc1,-28.5
8,Cc1c(Cl)cccc1-n1ccnc1SCC(=O)O,18.2
9,COc1cc2cc(C)c(SCC(=O)N3CCOCC3)nc2cc1OC,-1.12
10,CC1CCCCC1NC(=O)CCCCCn1c(=S)[nH]c2ccccc2c1=O (stereo not drawn),7.63
11,O=C(CSc1nnc(-c2ccncc2)o1)Nc1nncs1,15.5
12,O=C(N/N=C\c1ccc(Cl)s1)c1cccs1,23.2
13,CC(C(=O)NCCN1CCOCC1)c1ccc([N+](=O)[O-])cc1 (stereo not drawn),16.7
14,Cc1ccc(-c2noc(CN3CCN(c4ccccc4F)CC3)n2)cc1,8.71
15,S=C(Cc1ccc(Cl)cc1)N1CCOCC1,11.1
16,O=C(O)c1ccccc1C(=O)c1ccc(Sc2ccc(Cl)cc2)c([N+](=O)[O-])c1,6.94
17,COc1ccccc1NC(=O)c1oc2ccc(C)cc2c1C,14.1
18,CN(Cc1cccnc1)C(=O)Cc1ccc(NS(=O)(=O)c2cccc(C(F)(F)F)c2)cc1,-57.6
19,O=C(O)c1ccc(CSc2nnnn2-c2ccc(F)cc2)cc1,-9.84

row,SMILES,"hERG current change (%, negative = inhibition) at 10uM [%]"
1,CC(C)(C)c1cc(NC(=O)C2CCCO2)no1 (stereo not drawn),11.6
2,CSC1=N/C(=C/c2ccc(-n3cncn3)cc2)C(=O)N1,6.6
3,CC(=O)N1N=C2C3CCN(CC3)C2C1c1ccc(Br)cc1 (stereo not drawn),4.62
4,O=C(c1ccc(C(F)(F)F)cc1)C1CCCN(C2CCSCC2)C1 (stereo not drawn),-71.2
5,Cc1cccc(S(=O)(=O)c2c(N)n(/N=C/c3cccnc3)c3nc4ccccc4nc23)c1,-4.67
6,C=CCNC(=O)c1ccccc1NS(=O)(=O)c1ccc(SC)cc1,-6.5
7,CCn1ccnc1[C@@H]1C[C@H]2CN(Cc3cccc(Cl)c3)C(=O)[C@]23CCCN13,-39.3
8,O=C(CCCCCn1c(=S)[nH]c2ccc(N3CCOCC3)cc2c1=O)NC1CCN(Cc2ccccc2)CC1,-9.35
9,COCCOC(=O)c1c(C)oc2ccc(NS(=O)(=O)c3cccs3)cc12,-51.4
10,COc1ccccc1N1CCN(CC(=O)Nc2cccc(F)c2)CC1,-28.1
11,COCCNC(=O)C(c1ccc(F)cc1)N(C(=O)CCC(=O)Nc1nccs1)c1ccc(C)cc1 (stereo not drawn),-14.1
12,CC(=O)N1CCN(CCN=CC2=C(O)CC(c3cccs3)CC2=O)CC1 (stereo not drawn),8.53
13,O=C(Nc1ccc2c(c1)OCO2)C1CCN(C(=O)c2ccc(Cl)cc2)CC1,-73.5
14,O=C(CCc1ccncc1)N1CCCC(Nc2ccc(F)c(F)c2)C1 (stereo not drawn),-56
15,O=C(NC1=NCCS1)C1CCN(S(=O)(=O)c2ccccc2C(F)(F)F)CC1,6.92
16,Cn1c(CN2CCCCC2)nc2cc(NS(=O)(=O)c3ccc(F)cc3)ccc21,-54.2
17,O=C(c1ccccc1)c1cccn1CC(=O)N1CCCCCC1,5.2
18,CCn1c(SCC(=O)Nc2cccc(C)n2)nnc1-c1ccco1,-50.9
19,COC(=O)c1ccc(COC(=O)c2c(C)nn(Cc3ccccc3Cl)c2Cl)o1,10.9

row,SMILES,"hERG current change (%, negative = inhibition) at 10uM [%]"
1,O=C(Cc1ccsc1)NCc1ccccc1F,17.1
2,COCCN(C(=O)CNC(=O)c1ccco1)C(C(=O)NC1CCCCC1)c1cccnc1 (stereo not drawn),20.1
3,Cc1cc2c(cc1S(=O)(=O)N(C)C1CCCCC1)OCC(=O)N2,7.2
4,CCCC(=O)Nc1ccc2c(c1)nc(CCN1CCCCC1)n2C,-4.96
5,COc1ccc(CNC(=O)CN2C(=O)C3C4C=CC(C4)C3C2=O)cc1 (stereo not drawn),19.2
6,COc1ccc(CNC(=O)c2ccc(CS(=O)Cc3cccc(Cl)c3)o2)cc1 (stereo not drawn),-37.5
7,Cc1ccc(CN2CCN(Cc3cn(C)nc3-c3ccccc3)CC2CCO)o1 (stereo not drawn),1.84
8,CC(C)CCNC(=O)c1cc(-c2ccco2)nc2ccccc12,6.45
9,CC(C)Oc1ccccc1C1Nc2ccccc2C(=O)N1c1ccc2c(c1)OCCO2 (stereo not drawn),3.43
10,O=C(NCSc1ccnc(SCNC(=O)c2ccccc2)n1)c1ccccc1,-28
11,CCC1CCCCN1CCCNC(=O)CCNC(=O)Cn1cnc2ccccc2c1=O (stereo not drawn),-0.683
12,Cc1ccc2nc(N(CCCN(C)C)C(=O)c3ccc(S(=O)(=O)N4CCc5ccccc5C4)cc3)sc2c1.Cl,-25.3
13,COc1ccc2c(c1)c(=O)c(C(=O)c1ccc(C)cc1)cn2CC(=O)Nc1ccc(F)cc1,-10.1
14,Cc1ccc(-n2c(SCC(=O)NCC3CCCO3)nnc2-c2ccoc2C)cc1 (stereo not drawn),-55.6
15,COCC1CCN(C(=O)c2oc3c(F)cccc3c2C)C1 (stereo not drawn),0.639
16,Cc1nc2sc(C(c3ccc(Cl)cc3)N3CCN(C(=O)c4ccco4)CC3)c(O)n2n1 (stereo not drawn),-60.1
17,C=CCNC(=O)C1CCN(c2ccc(S(=O)(=O)N3CCOCC3)cc2[N+](=O)[O-])CC1,-24
18,CCOC(=O)N1CCN(C(=O)c2ccc3nc(-c4ccccc4)c(-c4ccccc4)nc3c2)CC1,-54.6
19,CC(NC(=O)COc1ccccc1)C(c1ccccc1)N1CCN(C)CC1 (stereo not drawn),-9.29
